From PubChem BioAssay
The list is not random: actives were taken first. Their share in the collection is about 1.2%.
hERG WT inh: inhibitors of human wildtype KCNH2 potassium channel | AID 720551 | U2OS, BacMam KCNH2, thallium flux FluxOr; active compounds read low | 340,000 tested, 0.37% active | activity change, % at 1.84 µM;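 active = maximum activity change below -70%; inconclusive = maximum activity change between -70% and -50%; inactive = maximum activity change above -50%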; also: % is scaled to controls: 0 for no effect and ±100 for the full control effect
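U2OS cells transduced with wild-type KCNH2 virus are loaded with FluxOr dye for 45 min, and thallium flux is measured in kinetic reads before and after stimulation buffer. Rate constants are normalized to DMSO controls.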
KCNH2 3.1 block: KCNH2 3.1 (human) potassium channel inhibition | 340,000 tested, 0.95% active | AID 720553 | activity change, % (tested at about 1.8 µM) | U2OS KCNH2 3.1, thallium flux FluxOr; active compounds read low;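 active = maximum activity change below -70%; inconclusive = maximum activity change from -70% to -50%; inactive = maximum activity change above -50%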;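 also: thallium influx rate constant from kinetic fluorescence after stimulation buffer; % is scaled to controls: 0 for no effect and ±100 for the full control effect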
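Virally transduced U2OS (3.1 isoform, 4 h infection in dark at RT) → overnight 37 C → FluxOr + Red40 in HBSS/HEPES, 45 min → stimulation buffer, 2 min kinetic read → rate constant vs DMSO controls.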
ASM inhibitor: human S-ASM enzyme inhibition; P17405; placental ASM, HMU-PC fluorogenic substrate, 60 min; 340,000 tested, 0.006% active; Potency, µM (highest dose often 57.5 µM), for inactives: at the highest dose activity change, negative = inhibition, actives largely listed as inhibitors; also: potency is read from the fitted curve at half-maximal effect
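HMU-PC0 cleavage (9 uM final) by human placental ASM, 60 min at 37 °C following 10 min compound exposure at RT; stopped at pH 10, fluorescence Ex 386/Em 447 nm.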
mIDH1 inhibitor: inhibitors of human mutant IDH1 R132H | IDH1-R132H enzyme, NADPH consumption, diaphorase/resazurin fluorescence | O75874 | 390,000 tested, 0.093% active | Potency, µM (doses to about 76.6 µM), for inactives: top-dose activity change, negative = inhibition, usual class: inhibitors; also: potency is read from the fitted curve at half-maximal effect; % is scaled to controls: 0 for no effect and ±100 for the full control effect; nearly all actives have a fitted effect of over 65% in size
Target sequence (O75874 whole entry R132H, stated change not applied): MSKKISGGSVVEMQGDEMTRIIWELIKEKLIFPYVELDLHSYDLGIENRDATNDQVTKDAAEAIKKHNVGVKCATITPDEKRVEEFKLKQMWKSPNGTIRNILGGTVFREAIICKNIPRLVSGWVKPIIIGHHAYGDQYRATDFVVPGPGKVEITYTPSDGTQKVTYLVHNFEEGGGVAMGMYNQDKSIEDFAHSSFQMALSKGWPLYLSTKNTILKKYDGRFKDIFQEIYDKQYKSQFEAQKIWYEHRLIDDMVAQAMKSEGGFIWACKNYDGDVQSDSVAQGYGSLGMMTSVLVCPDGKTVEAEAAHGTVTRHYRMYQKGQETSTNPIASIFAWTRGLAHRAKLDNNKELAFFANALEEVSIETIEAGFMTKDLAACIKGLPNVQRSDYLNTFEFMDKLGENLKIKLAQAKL
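IDH1-R132H (0.5 ug/mL) preincubated 30 min with compound, then NADPH (0.016 mM) and alpha-KG (2 mM) added; 80 min at RT, pH 7.5. Remaining NADPH coupled via diaphorase/resazurin to fluorescence (540/590 nm); concentration-response curves normalized to no-enzyme control.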
Apoferritin bind: binds horse apoferritin like a general anesthetic; P02791; apoferritin/1-aminoanthracene competitive binding, fluorescence; Potency, µM (series often up to 77.5 µM), inactives show at the highest dose activity change, negative = displacement, most hits filed as inhibitors; 350,000 tested, 0.074% active; AID 485281; also: potency is read from the fitted curve at half-maximal effect; % is scaled to controls: 0 for no effect and ±100 for the full control effect; nearly all actives have a fitted effect of over 20% in size
Target sequence (P02791 2-175 limits assumed): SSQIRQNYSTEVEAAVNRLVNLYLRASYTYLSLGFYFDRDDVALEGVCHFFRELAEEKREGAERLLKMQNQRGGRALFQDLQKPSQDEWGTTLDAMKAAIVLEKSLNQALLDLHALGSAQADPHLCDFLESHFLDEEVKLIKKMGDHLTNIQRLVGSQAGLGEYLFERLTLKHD
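Horse-spleen apoferritin (10 uM) was mixed with 50% saturated 1-aminoanthracene in PBS, exposed to compounds for 10 min at room temperature, and read for fluorescence (ex 380 nm, em 535 nm). Competitive displacement was fitted with a four-parameter Hill equation.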
Resorufin autofl: autofluorescence interference, mutant IDH1 hit counter-screen | shares compounds with mIDH1 inhibitor | Resorufin detection reagent fluorescence interference, cell-free | inhibition of signal, % at 51.2 µM | 750 tested, under 10 active | AID 623980;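 also: 0% = wells with normal resorufin and full inhibition = wells lacking resorufin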
WT IDH1 inh: wild-type IDH1 (human) inhibition counterscreen; Potency, µM (titrated, usually from 115 µM), for inactives: at the top dose activity change, negative = inhibition, hits mostly inhibitors; WT IDH1 enzyme, NADPH diaphorase/resazurin fluorescence; 750 tested, 9% active; AID 623995; shares compounds with mIDH1 inhibitor;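 also: potency is read from the fitted curve at half-maximal effect; 0% = full WT IDH1 enzyme control and full inhibition = no enzyme wells; nearly all actives have a fitted effect of over 55% in size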
Target sequence (O75874 whole entry, looked up): as the sequence (O75874 whole entry R132H, stated change not applied) above, with H132R counted along it
IDH1 R132H conf: confirmation of human mutant IDH1 inhibitors; shares compounds with mIDH1 inhibitor; IDH1 R132H enzyme, NADPH diaphorase/resazurin fluorescence; Potency, µM (series often up to 76.6 µM), for inactives: at the top dose activity change, negative = inhibition, most hits filed as inhibitors; 750 tested, 83% active; AID 624002; also: potency is read from the fitted curve at half-maximal effect; nearly all actives have a fitted effect of over 50% in size
Active calls of the source: *; i = inactive; ? = inconclusive; / = no result given; [ ] = another dose, or the depositor's remark. Unless noted, calls follow the shape of the dose curve; as a rule, active = well fitted curve in the direction sought with a large enough effect; inconclusive = small, poorly fitted or top-dose-only effect, or another doubt; inactive = no such curve, though single readings can be large; an effect the other way counts as inactive or inconclusive.

SMILES	hERG WT inh	KCNH2 3.1 block	ASM inhibitor	mIDH1 inhibitor	Apoferritin bind	Resorufin autofl	WT IDH1 inh	IDH1 R132H conf
CCCOC(=O)CSC1=C(C#N)C(c2ccccc2OCC)C(C#N)C(=O)N1 (centres undefined)	-12.6	-31.1	4.3%	?	-14.2%	-2.8	70.5%	44.7µM*
CCOc1ccc(NC(=O)CN2CCN(CC(=O)Nc3ccc(F)cc3F)CC2)cc1	/	/	/	10.1%	1.4%	/	/	/
CC(C)(C)N1C(=O)[C@H]2[C@H]3[C@H](O)[C@H](O)C/C(=N/NC(=O)OCc4ccccc4)[C@@H]3CC[C@@H]2C1=O	/	/	/	/	-1.2%[15.3 µM]	/	/	/
CCCCOc1ccc(/C=N/NC(=S)Nc2cccc(C)c2C)cc1	1.0	2.5	-11.3%	?	86.2%	2.0	-0.6%	11.2µM*
Cc1ccc(N(C(=O)Cc2c[nH]c3ccccc23)C(C(=O)NC2CCCCC2)c2ccco2)cc1 (centres undefined)	0.3	-11.3	-8.5%	?	6.1%	5.9	-2.8%	6.31µM*
COc1ccc(C(=O)Nc2nnc(S(=O)(=O)N3CCCc4ccccc43)s2)cc1	/	/	/	17.9%	-5.9%	/	/	/
COC(=O)c1cccn(CC(=O)c2ccc(Cl)cc2Cl)c1=O	i	-11.3	-6.1%	-0.8%	-14.0%	/	/	/
COc1ccc(-n2nc(C(=O)NCC(=O)NCCCN3CCC(C)CC3)c3ccccc3c2=O)cc1Cl	11.0	-17.5	12.6%	-7.3%	-11.4%	/	/	/
CC(=O)c1ccc(OC(=O)C2c3ccccc3Oc3ccccc32)cc1	-4.8	?	-6.1%	4.1%	-21.4%	/	/	/
C=CS(=O)(=O)c1ccc(Oc2ccc(S(=O)(=O)C=C)cc2)cc1	37.3	6.8	2.5%	31.6µM*	-4.0%	0.5	?	11.2µM*
CCOc1cc2nc(-c3ccc(OC)c(OC)c3)nc(N3CC(C)OC(C)C3)c2cc1OC (centres undefined)	/	/	/	/	-6.0%	/	/	/
CC(=O)NC1C(=O)N(CCN2CCOCC2)c2ccc(Cl)cc21 (centres undefined)	-2.1	6.9	2.7%	41.4µM*	14.5%	4.7	?	-117.9%
COCCN1C(=O)/C(=C/c2ccc(OCc3ccc(C(=O)O)cc3)c(OC)c2)SC1=Nc1ccccc1	-0.6	-4.5	-4.0%	20.7µM*	-2.8%	-1.3	79.4µM*	10µM*
CCn1c2ccccc2c2cc(/C=N/n3c(-c4cc(C)[nH]n4)n[nH]c3=S)ccc21	0.6	-8.4	12.7%	?	-1.7%	-7.9	-2.2%	14.1µM*
Cc1ccc(S(=O)(=O)CNC(=O)c2ccccc2)cc1	0.8	-0.2	3.3%	1.8%	1.1%	/	/	/
O=C(NCC(O)c1ccc([N+](=O)[O-])cc1)C(c1ccccc1)c1ccccc1 (centres undefined)	3.0	-11.0	-4.5%	-10.9%	-18.1%	/	/	/
COc1ccc(-c2c(-c3ccsc3)oc(=O)c3cc(OC)c(OC)cc23)cn1	10.0	1.1	0.4%	28.2µM*	/	0.0	-2.9%	8.91µM*
CCCCOC(=O)CSC1=C(C#N)C(c2ccccc2OC)C(C#N)C(=O)N1 (centres undefined)	10.5	13.4	-6.4%	?	-12.1%	-1.4	63.5%	44.7µM*
C=C1CC2C(CCC3(C)C2CCC3(O)C(C)=O)C2(C)CCC(=O)C=C12 (centres undefined)	1.9	-21.4	-4.0%	22.4µM*	-8.6%	1.6	35.5µM*	11.2µM*
Cc1nc([N+](=O)[O-])c(Br)n1CC(=O)c1ccc2ccccc2c1	25.8	-16.6	?	?	?	1.6	?	28.2µM*
Cc1ccc(C(C(=O)NC2CCCCC2)N(C(=O)Cc2c[nH]c3ccccc23)c2ccccc2C)o1 (centres undefined)	-0.4	-2.5	3.4%	?	-16.6%	2.4	9.0%	7.08µM*
Cc1ccc(Sc2ccc(NC(=O)CCl)cc2)cc1C	-4.4	6.0	-3.2%	?	?	-2.0	?	39.8µM*
O=C(c1ccc(C(F)(F)F)cc1)C1CCCN(C(=O)c2cnccn2)C1 (centres undefined)	3.2	8.0	-1.5%	4.5%	-7.7%	/	/	/
CCc1nnc(SCC(=O)Nc2cc(Cl)c(OC)cc2OC)c2cc3oc(C)cc3n12	/	/	/	11.4%	3.5%	/	/	/
Cc1cc(C)c(NC(=O)C2CCN(C(=O)N3CCOc4ccccc43)CC2)c(C)c1	/	/	/	24.2%	?	/	/	/
SMILES	hERG WT inh	KCNH2 3.1 block	ASM inhibitor	mIDH1 inhibitor	Apoferritin bind	Resorufin autofl	WT IDH1 inh	IDH1 R132H conf
COC(=O)c1ccc(NC(=O)CSc2nc(=O)n(Cc3ccco3)c3c2CCC3)cc1	/	/	/	1.1%	-13.9%	/	/	/
CCOC(=O)c1ccc(NC(=O)c2csnn2)cc1	/	/	/	11.5%	-5.6%	/	/	/
O=C(O)CCN1C(=O)/C(=C2\C(=O)N(Cc3ccc(F)cc3)c3ccccc32)SC1=S	6.2	9.4	-12.4%	9.27µM*	0.1%	-0.9	-12.3%	3.98µM*
COc1ccc(C)cc1NC(=O)CN1C(=O)CCc2cc(S(=O)(=O)N3CCOCC3)ccc21	/	/	/	0.6%	3.6%	/	/	/
Cc1ccc(C(C(=O)NC2CCCCC2)N(Cc2ccco2)C(=O)Cc2c[nH]c3ccccc23)o1 (centres undefined)	1.9	-18.7	-6.3%	?	-1.2%	4.0	4.9%	10µM*
O=C(CN1CCCC1)Nc1ccc(F)cc1	-3.0	3.8	1.2%	2.5%	-9.1%	/	/	/
COc1ccc(C(=O)Nc2ccc3c(c2)N(C2CCCC2)C(=O)c2ccccc2S3)cc1OC	/	/	/	-6.2%	-1.0%	/	/	/
CCCCc1nn2c(=O)cc(COC(=O)c3ccc(NC(=O)CCc4ccccc4)cc3)nc2s1	/	/	/	0.0%	-9.3%	/	/	/
Cc1ccc(C2=Nc3ccc(Br)cc3C(c3ccncc3)=NN2)cc1	2.0	-11.1	-1.5%	14.7µM*	-22.1%	8.5	4.1%	22.4µM*
CCCOc1ccc(C(=O)Nc2ccc3oc(-c4ccncc4)nc3c2)cc1	/	/	/	-16.0%	-0.6%	/	/	/
CCOc1ccc(-n2c(=S)sc3c(=O)n(-c4ccccc4)c(SCC(=O)O)nc32)cc1	13.5	7.3	5.3%	-4.6%	13.2%	/	/	/
